Data published in PubChem BioAssay AID1159580 (chemical genetic matrix, 2015).
Hit rate of the full screen: of about 5,500 compounds, about 2,000 (36%) were called active. Inconclusive results (about 18%) are left out. Rule as the data show it: active = normalized growth mostly below about 0.91 (no sharp cut-off); inconclusive = no clear call, values can overlap the other calls; inactive = mostly above about 0.92. The list shows a part of the results.

Assay: chemical genetic growth profiling, strain panel (AID 1159580);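 also: tested at 20 µM; growth read once vehicle control cultures reached saturation at 30 °C; 1 = growth at the plate median or of vehicle wells; lower values mean less growth of the strain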
Conditions: growth OD

Measured: normalized growth

COc1c(O)cc2c(c1O)[C@H]1O[C@H](CO)[C@@H](O)[C@H](O)[C@@H]1OC2=O
inactive: S. cerevisiae deletion strains, locus YKL009W, strain mrt4, stronger effect = lower value 1.01 | S. cerevisiae deletion strains, locus YKL068W, stronger effect = lower value 1.01 | S. cerevisiae deletion strains, locus YKL085W, strain MDH1 (second series), stronger effect = lower value 1 | S. cerevisiae deletion strains, locus YKL085W, strain MDH1, stronger effect = lower value 1 | S. cerevisiae deletion strains, locus YKL160W, strain elf1, stronger effect = lower value 1.03 | S. cerevisiae deletion strains, locus YKL190W, strain CNB1, stronger effect = lower value 0.975 | S. cerevisiae deletion strains, locus YKR001C, strain vps1, stronger effect = lower value 1.01 | S. cerevisiae deletion strains, locus YKR026C, strain gcn3, stronger effect = lower value 1.01 | S. cerevisiae deletion strains, locus YKR091W, strain srl3, stronger effect = lower value 1.02 | S. cerevisiae deletion strains, locus YLL001W, strain dnm1, stronger effect = lower value 1.03 | S. cerevisiae deletion strains, locus YLL026W, stronger effect = lower value 1.01 | S. cerevisiae deletion strains, locus YLL041C, strain sdh2, stronger effect = lower value 1.02 | S. cerevisiae deletion strains, locus YLR027C, strain aat2, stronger effect = lower value 1.02 | S. cerevisiae deletion strains, locus YLR039C, strain RIC1, stronger effect = lower value 1.04 | S. cerevisiae deletion strains, locus YLR058C, strain SHM2, stronger effect = lower value 0.986 | S. cerevisiae deletion strains, locus YLR102C, strain apc9, stronger effect = lower value 1 | S. cerevisiae deletion strains, locus YLR113W, strain HOG1, stronger effect = lower value 0.985 | S. cerevisiae deletion strains, locus YLR221C, strain rsa3, stronger effect = lower value 1.02 | S. cerevisiae deletion strains, locus YLR258W, strain gsy2, stronger effect = lower value 1.04 | S. cerevisiae deletion strains, locus YLR262C, strain YPT6 (second series), stronger effect = lower value 1.06 | S. cerevisiae deletion strains, locus YLR262C, strain YPT6, stronger effect = lower value 1.07 | S. cerevisiae deletion strains, locus YLR268W, strain sec22, stronger effect = lower value 1.01 | S. cerevisiae deletion strains, locus YLR320W, strain mms22, stronger effect = lower value 1.05 | S. cerevisiae deletion strains, locus YLR330W, strain CHS5, stronger effect = lower value 1.01 | S. cerevisiae deletion strains, locus YLR342W, strain FKS1 (second series), stronger effect = lower value 0.902 | S. cerevisiae deletion strains, locus YLR342W, strain FKS1, stronger effect = lower value 1.02 | S. cerevisiae deletion strains, locus YLR357W, strain rsc2, stronger effect = lower value 1.01 | S. cerevisiae deletion strains, locus YLR370C, strain arc18, stronger effect = lower value 1.02 | S. cerevisiae deletion strains, locus YLR371W, strain rom2, stronger effect = lower value 1.01 | S. cerevisiae deletion strains, locus YLR384C, strain iki3, stronger effect = lower value 1.01 | S. cerevisiae deletion strains, locus YLR418C, strain cdc73, stronger effect = lower value 1.02 | S. cerevisiae deletion strains, locus YML016C, strain PPZ1, stronger effect = lower value 1 | S. cerevisiae deletion strains, locus YML032C, strain rad52, stronger effect = lower value 0.999 | S. cerevisiae deletion strains, locus YML120C, strain ndi1, stronger effect = lower value 1.03 | S. cerevisiae deletion strains, locus YML124C, strain tub3, stronger effect = lower value 1.01 | S. cerevisiae deletion strains, locus YMR058W, strain fet3, stronger effect = lower value 1.01 | S. cerevisiae deletion strains, locus YMR078C, strain ctf18, stronger effect = lower value 1.01 | S. cerevisiae deletion strains, locus YMR125W, strain sto1, stronger effect = lower value 1.02 | S. cerevisiae deletion strains, locus YMR129W, stronger effect = lower value 1.02 | S. cerevisiae deletion strains, locus YMR205C, strain PFK2, stronger effect = lower value 1.03 | S. cerevisiae deletion strains, locus YMR223W, strain ubp8, stronger effect = lower value 0.993 | S. cerevisiae deletion strains, locus YMR231W, strain pep5, stronger effect = lower value 1.02 | S. cerevisiae deletion strains, locus YMR263W, strain SAP30, stronger effect = lower value 0.993 | S. cerevisiae deletion strains, locus YMR307W, strain GAS1, stronger effect = lower value 0.828 | S. cerevisiae deletion strains, locus YNL067W, strain RPL9B, stronger effect = lower value 0.97 | S. cerevisiae deletion strains, locus YNL071W, strain lat1, stronger effect = lower value 1.03 | S. cerevisiae deletion strains, locus YNL128W, strain TEP1, stronger effect = lower value 1.01 | S. cerevisiae deletion strains, locus YNL153C, strain GIM3, stronger effect = lower value 0.999 | S. cerevisiae deletion strains, locus YNL183C, strain NPR1, stronger effect = lower value 0.933 | S. cerevisiae deletion strains, locus YNL209W, strain ssb2, stronger effect = lower value 1.02 | S. cerevisiae deletion strains, locus YNL233W, strain BNI4, stronger effect = lower value 0.939 | S. cerevisiae deletion strains, locus YNL248C, strain rpa49, stronger effect = lower value 1.01 | S. cerevisiae deletion strains, locus YNL250W, strain rad50, stronger effect = lower value 1.02 | S. cerevisiae deletion strains, locus YNL271C, strain bni1, stronger effect = lower value 1.02 | S. cerevisiae deletion strains, locus YNL298W, strain CLA4, stronger effect = lower value 1.02 | S. cerevisiae deletion strains, locus YNL307C, strain MCK1, stronger effect = lower value 1.01 | S. cerevisiae deletion strains, locus YNL322C, strain KRE1 (second series), stronger effect = lower value 1.02 | S. cerevisiae deletion strains, locus YNR049C, strain mso1, stronger effect = lower value 1.02 | S. cerevisiae deletion strains, locus YNR052C, strain pop2, stronger effect = lower value 0.998 | S. cerevisiae deletion strains, locus YOL006C, strain TOP1, stronger effect = lower value 0.973 | S. cerevisiae deletion strains, locus YOL012C, strain htz1 0.964 | S. cerevisiae deletion strains, locus YOL147C, strain pex11, stronger effect = lower value 1 | S. cerevisiae deletion strains, locus YOR001W, strain rrp6, stronger effect = lower value 1.01 | S. cerevisiae deletion strains, locus YOR061W, strain CKA2, stronger effect = lower value 0.995 | S. cerevisiae deletion strains, locus YOR069W, strain VPS5, stronger effect = lower value 0.985 | S. cerevisiae deletion strains, locus YOR070C, strain gyp1, stronger effect = lower value 1.01 | S. cerevisiae deletion strains, locus YOR080W, strain dia2, stronger effect = lower value 1.02 | S. cerevisiae deletion strains, locus YOR083W, strain WHI5, stronger effect = lower value 1.03 | S. cerevisiae deletion strains, locus YOR106W, strain vam3, stronger effect = lower value 1.02 | S. cerevisiae deletion strains, locus YOR136W, strain idh2, stronger effect = lower value 1.02 | S. cerevisiae deletion strains, locus YOR144C, strain elg1, stronger effect = lower value 1.01 | S. cerevisiae deletion strains, locus YOR184W, strain ser1, stronger effect = lower value 1.02 | S. cerevisiae deletion strains, locus YOR231W, strain MKK1, stronger effect = lower value 0.961 | S. cerevisiae deletion strains, locus YOR265W, strain rbl2, stronger effect = lower value 1.02 | S. cerevisiae deletion strains, locus YOR270C, strain vph1, stronger effect = lower value 1.06 | S. cerevisiae deletion strains, locus YOR290C, strain snf2, stronger effect = lower value 0.992 | S. cerevisiae deletion strains, locus YOR316C, strain cot1, stronger effect = lower value 1.01 | S. cerevisiae deletion strains, locus YPL051W, strain arl3, stronger effect = lower value 1.01 | S. cerevisiae deletion strains, locus YPL055C, strain LGE1, stronger effect = lower value 0.967 | S. cerevisiae deletion strains, locus YPL078C, strain atp4, stronger effect = lower value 1.03 | S. cerevisiae deletion strains, locus YPL106C, strain sse1, stronger effect = lower value 1.02 | S. cerevisiae deletion strains, locus YPL240C, strain hsp82, stronger effect = lower value 1.02 | S. cerevisiae deletion strains, locus YPL241C, strain CIN2, stronger effect = lower value 0.991 | S. cerevisiae deletion strains, locus YPL256C, strain CLN2, stronger effect = lower value 0.935 | S. cerevisiae deletion strains, locus YPR119W, strain clb2, stronger effect = lower value 1.01 | S. cerevisiae deletion strains, locus YPR141C, strain kar3, stronger effect = lower value 1.01 | S. cerevisiae deletion strains, locus YPR163C, strain tif3, stronger effect = lower value 1 | S. cerevisiae deletion strains, locus YPR167C, strain met16, stronger effect = lower value 1.02 | S. cerevisiae deletion strains, strain wtn01, stronger effect = lower value 1.01 | S. cerevisiae strains, strain wild type, stronger effect = lower value 0.957
